# Assay outcomes deposited in PubChem BioAssay by NMMLSC.
# MEP2-GFP yeast – modulators of MEP2-GFP levels in yeast, primary screen, S. cerevisiae, multiplex flow cytometry, MLPCN library; S. cerevisiae MEP2-GFP strain, 3 h; 100% = DMSO control level; GFP response vs DMSO, % at 10 µM; 330,000 compounds, 0.51% hits;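 active = GFP response versus DMSO above a set limit, roughly screen mean plus 3 SD, cut at about 180% in these data; inconclusive = fewer than 70 cells counted for a yeast strain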;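 also: median GFP fluorescence of the barcode-gated MEP2-GFP cells per well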
# RPL19A TOR yeast – RPL19A-GFP expression modulators in yeast, primary screen, cell-based, S. cerevisiae, multiplex flow cytometry, MLPCN | S. cerevisiae RPL19A-GFP strain, 3 h; stronger effect = lower value | percent response vs DMSO, % at 10 µM | 330,000 compounds, 0.3% hits;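 active = percent response vs DMSO below 50%; inconclusive = fewer than 70 events counted for the yeast strain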;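 also: median channel GFP fluorescence of the barcoded RPL19A-GFP strain; lower means less RPL19A-GFP as with rapamycin TOR inhibition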
# CIT2-GFP yeast – modulators of CIT2-GFP expression in yeast, primary screen, S. cerevisiae, GFP fusion, multiplex flow cytometry, MLPCN library; 320,000 compounds, 0.065% hits; GFP response vs DMSO, % at 10 µM; S. cerevisiae CIT2-GFP strain, 3 h; 100 means same as DMSO wells;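 active = GFP response relative to DMSO above a set limit, near the screen mean plus 3 SD, cut at about 150% in these data; inconclusive = Fewer than 70 cells measured for a yeast strain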;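 also: ratio of well median GFP fluorescence to mean of DMSO wells on the plate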
# AGP1 TOR yeast – modulators of AGP1-GFP expression in yeast TOR pathway, primary screen, cell-based, multiplex flow cytometry, S. cerevisiae, MLPCN library; AID 2066, 2009; GFP response vs DMSO, % at 10 µM; 320,000 compounds, 0.02% hits; 3 h; GFP as percent of DMSO wells;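 active = GFP response relative to DMSO above a set limit, near screen average plus 3 SD, cut at about 150% in these data; inconclusive = fewer than 70 cells counted for the yeast strain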;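 also: median GFP channel fluorescence of the gated AGP1 strain per well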
# LAP4-GFP MLPCN – modulators of LAP4-GFP expression in yeast, primary screen, S. cerevisiae, multiplex flow cytometry, MLPCN library; 3 h; median GFP as percent of DMSO wells; GFP response vs DMSO, % at 10 µM; 320,000 compounds, 0.34% hits; AID 2023, 2009;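 active = GFP response vs DMSO above a set limit, about the screen mean plus 3 SD, cut at about 150% in these data; inconclusive = under 70 cell events counted for the yeast strain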
# VLA-4 inh – inhibition in human VLA-4 binding assay, primary screen, VLA-4 allosteric modulator project, MLPCN library, flow cytometry, VLA-4 expressing cells. ligand binding flow cytometry. 330,000 compounds, 0.2% hits. inhibition, % (about 7 µM as worked out from the volumes in the protocol). AID 2557, 2010; in the data active = inhibition above about 50%
# Target sequence (P13612 whole entry, looked up): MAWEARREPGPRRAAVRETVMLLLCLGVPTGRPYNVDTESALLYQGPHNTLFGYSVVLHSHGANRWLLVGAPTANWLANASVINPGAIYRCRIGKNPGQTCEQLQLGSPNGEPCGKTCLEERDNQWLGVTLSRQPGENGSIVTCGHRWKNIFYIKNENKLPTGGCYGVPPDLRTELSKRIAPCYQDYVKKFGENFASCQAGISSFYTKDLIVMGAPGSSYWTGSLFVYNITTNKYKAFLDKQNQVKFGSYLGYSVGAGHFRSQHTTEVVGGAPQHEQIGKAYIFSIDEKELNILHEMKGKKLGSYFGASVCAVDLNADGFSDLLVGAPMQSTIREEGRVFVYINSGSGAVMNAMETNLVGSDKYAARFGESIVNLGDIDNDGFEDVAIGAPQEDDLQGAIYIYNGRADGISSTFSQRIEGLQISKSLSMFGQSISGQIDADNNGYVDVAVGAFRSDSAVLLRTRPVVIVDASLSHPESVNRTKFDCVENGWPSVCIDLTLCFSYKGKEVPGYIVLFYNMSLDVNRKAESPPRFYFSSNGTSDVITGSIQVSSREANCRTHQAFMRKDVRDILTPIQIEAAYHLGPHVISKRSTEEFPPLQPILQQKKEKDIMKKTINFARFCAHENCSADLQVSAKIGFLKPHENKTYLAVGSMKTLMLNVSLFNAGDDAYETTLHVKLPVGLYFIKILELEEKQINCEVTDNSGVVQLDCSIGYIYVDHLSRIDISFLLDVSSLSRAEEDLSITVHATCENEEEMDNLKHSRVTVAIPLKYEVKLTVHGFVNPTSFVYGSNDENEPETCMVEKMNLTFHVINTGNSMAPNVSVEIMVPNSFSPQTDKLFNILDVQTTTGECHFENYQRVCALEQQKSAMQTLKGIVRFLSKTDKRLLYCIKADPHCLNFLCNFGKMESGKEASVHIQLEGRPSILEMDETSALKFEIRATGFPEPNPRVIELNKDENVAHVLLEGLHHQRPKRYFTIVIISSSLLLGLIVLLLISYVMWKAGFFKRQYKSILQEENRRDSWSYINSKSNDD
# A number is an active result; 0 = inactive; ? = inconclusive; - = no result shown; [ ] = remark or other dose. Rows were chosen to be rich in hits. Some 1.1% of all compounds tested hit in one or more screens of this group.
SMILES,MEP2-GFP yeast,RPL19A TOR yeast,CIT2-GFP yeast,AGP1 TOR yeast,LAP4-GFP MLPCN,VLA-4 inh
COC(=O)C1CCN(C(=O)COC(=O)CCc2nc3ccccc3c(=O)[nH]2)CC1,199.4,0,0,0,0,0
O=C1c2cccc3cccc(c23)C(=O)N1OS(=O)(=O)c1ccccc1,263.1[may fluoresce violet],0,?,-,0,0
CN(C)/C=C/C(=O)c1cnc(-c2ccccc2)s1,0,0,-,0,156.4[may fluoresce violet],0
COc1cccc(-n2c(Cc3cc(=O)[nH]c(=O)[nH]3)nnc2SCc2cccnc2)c1,0,0,0,0,0,0
CCOc1cc(N2CCOCC2)c(OCC)cc1NC(=O)C(NC(=O)c1ccco1)C(C)C (configuration not stated),268.5,-,0,0,0,0
CCc1c(C)c(C#N)c2nc3ccccc3n2c1NCCOC,0,0,0,0,0,0
CCCCC[C@@H]1C=C(C(=O)O)[C@H](c2ccc(Cl)c(Cl)c2)N1S(=O)(=O)c1ccc(C)cc1,0,0,0,0,0,0
CCc1cc(=O)oc2cc(OS(C)(=O)=O)ccc12,0,0,0,0,0,0
O=C(Nc1ccccc1F)c1oc2ccccc2c1NC(=O)C1CC1,308.5[may fluoresce violet],43.1[may fluoresce violet],?,?,0,0
O=C(O)c1c[nH]c2ccc(S(=O)(=O)N3CCOCC3)cc12,252.2[may fluoresce violet],15.3[may fluoresce violet],?,?,0,0
CC[C@@H]1C=C(C(=O)O)[C@H](c2ccc3c(c2)OCO3)N1S(=O)(=O)c1ccc(C)cc1,0,0,0,0,0,0
CN(CC(=O)Nc1ccc(F)c(F)c1F)C(=O)c1ccc(=O)[nH]c1,0,0,0,0,0,0
Cc1nn(Cc2c(Cl)cccc2Cl)c(C)c1NC(=O)c1sc2ccccc2c1Cl,192.3,0,0,0,0,0
O=C(NCCN1CCOCC1)c1c[nH]c2ccc(S(=O)(=O)N3CCOCC3)cc2c1=O,0,0,0,0,0,0
CC(C)CCNC(=O)CN(Cc1ccccc1)C(=O)CCC(=O)Nc1ccccn1,0,0,0,0,0,0
CS(=O)(=O)c1ccccc1C(=O)Nc1cccc(-c2nc3ccccc3o2)c1,0,0,0,0,0,0
CC(C)c1ccc(NC(=O)C2CCC(CNC(=O)[C@@H]3Cc4ccccc4CN3)CC2)cc1 (some centres not stated),0,0,0,0,0,0
O=C(c1ccc(Cl)c(S(=O)(=O)N2CCOCC2)c1)N1CCCCCC1,0,0,0,0,0,0
Cn1cnnc1SCCCN1C(=O)c2cccc3cccc(c23)C1=O,0,0,0,0,0,0
O=C1C2CC=CCC2C(=O)N1Nc1ccccc1 (configuration not stated),0,0,0,0,0,0
O=C(O)c1ccc2c3c(ncnc13)-c1ccccc1C2=O,0,0,0,0,170,0
CC1CCc2c(C(=O)NCc3cccnc3)csc2C1 (configuration not stated),0,0,168.9,0,0,0
Clc1ccc(-n2nnnc2Sc2ncnc3sccc23)cc1,0,0,0,0,151.4,0
COc1ccccc1N(CC(=O)NCc1ccccc1C)S(=O)(=O)c1ccc(C)cc1,206.4[may fluoresce red and violet],?,?,?,?,0
COCCNc1nc(C)cc(-c2cc(C(=O)NC3CCCC3)on2)n1,0,0,0,0,0,0
CN1CCN(S(=O)(=O)c2ccc(NC(=O)c3ccc(Br)o3)cc2)CC1,394.2[may fluoresce violet],20.8[may fluoresce violet],?,?,0,0
Cc1ccc(-c2noc(CCCC(=O)N3CCOCC3)n2)cc1,287.1[may fluoresce violet],19.8[may fluoresce violet],?,0,0,0
